PAFAH2 FP inh: inhibitors of human PAFAH2. recombinant PAFAH2, FP-rhodamine activity probe, fluorescence polarization. hit rate 0.99% among 340,000. inhibition, % at 3.39 µM. Q99487;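 active = inhibition above the mean over all tested compounds plus 3 SD, cut at about 30% in these data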;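 note: inhibitors block probe labeling of enzyme so polarization drops; 0% = enzyme with DMSO and 100% = wells lacking PAFAH2 protein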
DAGLB inh: diacylglycerol lipase beta (human) inhibition. Q8NCG7. HEK293T DAGLB membrane lysate, EnzChek fluorogenic substrate. inhibition, % at 5.17 µM. hit rate 0.059% among 340,000; in the data active = inhibition above about 34%;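 note: 0% = enzyme with vehicle and 100% = wells lacking enzyme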
PAFAH1B3 FP inh: blocks human PAF acetylhydrolase 1B catalytic subunit 3 | inhibition, % at 3.39 µM | Q15102 | hit rate 0.28% among 340,000 | recombinant PAFAH1B3, FP-rhodamine probe, fluorescence polarization;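 active = inhibition above the screen-wide average of all tested compounds plus 3 SD, cut at about 25% in these data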;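 note: 0% = enzyme with DMSO only and 100% = wells lacking PAFAH1B3 protein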
Target sequence (Q15102 whole entry, looked up): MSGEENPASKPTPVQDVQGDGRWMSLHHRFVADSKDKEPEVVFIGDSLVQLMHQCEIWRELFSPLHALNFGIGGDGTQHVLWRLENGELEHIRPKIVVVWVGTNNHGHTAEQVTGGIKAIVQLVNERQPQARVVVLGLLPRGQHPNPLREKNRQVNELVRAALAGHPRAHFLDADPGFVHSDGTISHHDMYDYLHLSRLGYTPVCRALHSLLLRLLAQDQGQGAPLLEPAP
pPAFAH inh: pPAFAH (human) enzyme inhibition | recombinant pPAFAH, FP-rhodamine probe fluorescence polarization | AID 463082 | inhibition, % at 3.39 µM | hit rate 1.5% among 330,000;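 active = inhibition above the mean inhibition across the screen plus 3 SD, cut at about 25% in these data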;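 note: inhibitors block binding of the rhodamine activity-based probe so polarization drops; 0% = enzyme with DMSO and 100% = wells lacking pPAFAH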
HTRA1 inhibitor: HTRA1 (human) protease inhibition | Q92743 | recombinant HTRA1, FP-rhodamine activity-based probe, fluorescence polarization | inhibition, % at 5.96 µM | hit rate 0.5% among 340,000 | AID 504803; in the data active = inhibition above about 36%;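 note: 0% = enzyme with DMSO and 100% = wells lacking enzyme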
PAFAH1B2 inh: PAFAH1B2 (human) inhibition | P68402 | recombinant PAFAH1B2, FP-rhodamine activity probe, fluorescence polarization | inhibition, % at 3.39 µM | hit rate 1.2% among 340,000;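 active = inhibition above the mean of all tested compounds plus 3 SD, cut at about 24% in these data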;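 note: 0% = enzyme with DMSO and 100% = wells lacking PAFAH1B2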
Target sequence (P68402 whole entry, looked up): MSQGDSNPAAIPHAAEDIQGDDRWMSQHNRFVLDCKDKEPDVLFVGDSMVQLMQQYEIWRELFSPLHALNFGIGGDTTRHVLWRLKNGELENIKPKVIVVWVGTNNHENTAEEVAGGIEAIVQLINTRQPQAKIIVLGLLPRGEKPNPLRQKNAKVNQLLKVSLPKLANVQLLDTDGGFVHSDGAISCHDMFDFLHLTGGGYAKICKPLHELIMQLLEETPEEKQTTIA
PAFAH2 confirm: confirmation of human PAFAH2 inhibitors; shares compounds with PAFAH2 FP inh; recombinant PAFAH2, FP-rhodamine activity probe, fluorescence polarization; inhibition, % at 3.39 µM; hit rate 65% among 2,300;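 active = mean inhibition over three repeats above a set limit taken from the earlier primary screen, cut at about 30% in these data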;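 note: inhibitor blocks binding of rhodamine activity probe so polarization falls; 0% = enzyme with DMSO and 100% = wells lacking PAFAH2 protein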
* = called active by the depositor; . = not tested or not shown. This is a sample that favours compounds with a hit; in the whole collection about 2.8% have one here.

SMILES	PAFAH2 FP inh	DAGLB inh	PAFAH1B3 FP inh	pPAFAH inh	HTRA1 inhibitor	PAFAH1B2 inh	PAFAH2 confirm
CC(C)(C)OC(=O)N1Cc2ccccc2C[C@H]1C(=O)NCC(=O)NC1CCCCC1	3	-2	4	3	-7	6	.
Cc1ccc(C(=O)OCC(=O)NC2CCCC2)cc1C	87*	-3	9	17	4	4	82*
N/C(=N\OC(=O)c1ccc2c(c1)OCO2)c1cccc(Br)c1	55*	-11	2	0	-13	-1	49*
O=C(COc1ccc2ccccc2c1)Nc1ccccc1C(=O)O	-21	4	3	-3	-7	8	.
O=C(COC(=O)c1c(Cl)cccc1Cl)Nc1ccccc1Br	3	-9	-7	4	-11	4	.
O=c1oc(-c2cccs2)nc2sc3c(c12)CCCC3	42*	3	11	6	-2	-1	38*
O=C(O/N=C1\CCCc2ccccc21)c1cccs1	42*	-13	4	-1	-7	4	-5
COC(=O)c1sccc1NC(=O)/C=C/C(=O)O	3	-4	0	-3	0	2	.
O=C(COC(=O)/C=C/c1ccco1)Nc1ccc(F)cc1Cl	63*	-9	2	1	1	6	46*
O=C1NC[C@H](c2ccccc2)OC(=O)[C@H](Cc2ccc(F)cc2)C/C=C\C[C@@H]1CC(=O)N(CCO)Cc1ccccc1	-3	-3	7	2	-7	-4	.
CC(=O)Nc1ccc(C(=O)OCC(=O)NCc2ccccc2)cc1	55*	-1	8	-6	-5	2	46*
Cc1cccc(C(=O)O/N=C2\CCS(=O)(=O)c3sccc32)c1	78*	1	7	16	6	4	77*
O=C1CCC(C(=O)N2CCN(c3ccccc3)CC2)CN1CC1CCCCC1 (stereo not given)	1	-1	7	-1	-2	0	.
CCN(CC)S(=O)(=O)c1ccc2c(c1)nc(CCC(=O)OCC(=O)Nc1cc(OC)cc(OC)c1)n2C	52*	-3	2	10	-9	3	36*
COc1ccc(-c2nc(SCC(=O)Nc3cccc(S(N)(=O)=O)c3)n[nH]2)cc1	-2	1	6	.	-3	6	.
COC(=O)[C@]1(C)N[C@H](CN(C)S(=O)(=O)c2ccc(C)cc2)[C@@H]2C(=O)N(Cc3ccccc3)C(=O)[C@@H]21	1	0	4	2	1	0	.
COc1ccc(NC(=O)COC(=O)c2ccc(N3CCCC3=O)cc2)cc1	84*	1	0	1	-1	2	67*
CCc1ccccc1N(CC(=O)Nc1cccnc1)S(=O)(=O)c1ccccc1	10	1	2	3	-8	1	.
Cc1ccc(CN2CCN(C(=O)c3ccncc3)CC2)cc1	6	-1	1	3	4	1	.
c1ccc(COc2ccc3nocc3c2)cc1	7	-2	-4	11	-8	3	.
CN1c2cccc3cccc(c23)N(C)C1(C)C	0	2	9	0	5	2	.
COc1ccc(C(=O)OCC(=O)NC2CCCCCC2)cc1OC	93*	-3	-1	9	-10	-1	83*
CC(C)CNC(=O)COC(=O)c1ccccc1SCC(=O)NCC(C)C	44*	0	11	2	1	2	32*
O=C(COC(=O)c1ccccc1Cl)NCCC1=CCCCC1	16	-9	8	18	-10	2	.
Cc1cc(-c2ccccc2C(=O)O)on1	-7	5	-1	0	0	-3	.
SMILES	PAFAH2 FP inh	DAGLB inh	PAFAH1B3 FP inh	pPAFAH inh	HTRA1 inhibitor	PAFAH1B2 inh	PAFAH2 confirm
O=C1OC[C@H]2CCCN2C(=O)[C@@H](CC(=O)N(CCO)Cc2ccccc2)C/C=C\C[C@H]1Cc1ccc(F)cc1	11	-1	6	3	-5	17	.
CC1CC1C(=O)OCC(=O)Nc1ccc(Cl)cn1 (stereo not given)	47*	0	-1	9	8	-6	39*
Cc1ccc(NC(=O)COC(=O)CCC2CCCC2)c(Br)c1	31*	-14	6	18	-12	2	14
CN(C)c1ccc(C=c2c3ccccc3n3c2cc(-c2ccccc2)[n+]3C)cc1	8	22	9	.	-32	-17	.
O=C(CN(C(=O)c1csnn1)c1ccccc1Cl)NC1CCCC1	4	0	7	2	2	0	.
O=C(Cc1cccs1)N1CCN(S(=O)(=O)c2cc(Cl)ccc2Cl)CC1	1	0	4	0	-5	4	.
COc1ccc(C2c3ccc(O)cc3Oc3ncn(CCN4CCOCC4)c(=N)c32)cc1OC (stereo not given)	12	-2	17	2	8	8	.
Cc1c(Cl)cccc1NC(=O)COC(=O)C12CC3CC(CC(O)(C3)C1)C2	43*	-2	4	-2	3	-1	16
COc1ccc(CCN2CC(C(=O)NCc3cccc(F)c3)CCC2=O)cc1 (stereo not given)	.	0	.	.	-1	.	.
CC(=O)Nc1ccc(C(=O)OCC(=O)c2ccc(F)cc2)cc1	38*	0	5	-9	0	5	36*
O=C(COC(=O)c1ccc2c(c1)OCCO2)NCCc1ccc(F)cc1	68*	-2	-2	10	5	1	54*
O=C(COC(=O)c1ccc2c(c1)OCCO2)Nc1cccc(S(=O)(=O)N2CCOCC2)c1	65*	-2	0	4	-4	4	56*
O=C(COC(=O)/C=C/c1cccc(Cl)c1)Nc1ccccc1-c1ccccc1	.	.	.	1	.	.	.
C=CCOc1ccc(/C=C/C(=O)OCC(=O)NC2CCCCCCC2)cc1	67*	-4	6	-3	6	2	72*
Cc1ccc(C(=O)ON=C2CCN(S(=O)(=O)c3ccccc3)CC2)cc1	90*	-3	3	14	-7	1	89*
CCN1C[C@@H]2[C@@H]3C(=O)N(Cc4ccccc4)C(=O)[C@@H]3[C@](Cc3ccccc3)(C1=O)N2C(=O)c1ccc(C(F)(F)F)cc1	-11	2	8	.	-5	0	.
COCCN(CC1CCCN(C2Cc3ccccc3C2)C1)C(=O)CCSC (stereo not given)	18	-1	9	2	4	-2	.
NS(=O)(=O)c1cccc(NS(=O)(=O)c2ccc(/C=C/C(=O)OCC(=O)c3ccccc3)cc2)c1	58*	1	-1	2	-17	2	49*
O=C(Nc1ccc([N+](=O)[O-])cc1)Nc1ccc(N2CCOCC2)c2nonc12	1	-1	0	2	2	4	.
COCCOC(=O)c1c(NC(=O)COC(=O)c2ccc(C)o2)sc(C(N)=O)c1C	-1	-2	-2	4	-9	1	.
O=C(NC1CCCCC1)c1nn2c(C(F)(F)F)cc(-c3ccco3)nc2c1Br	4	2	3	0	24	1	.
